PubChem BioAssay (NCATS)
Results filed as inconclusive are left out. Calls of active or inactive are those of the source. Calls follow the shape of the dose curve; as a rule, active = well fitted cell-killing curve with a large enough effect; inconclusive = small, poorly fitted or top-dose-only effect, or effect the other way; inactive = no such curve, though single readings can be large or run the other way.

Assay: Viability qHTS for spleen associated tyrosine kinase inhibitor (SYKi) drug resistant MV4-11 cells (AID 1963824); also: nearly all actives have a fitted effect of over 35% in size
Conditions: SYKi-resistant MV4-11 viability, CellTiter-Glo, 72 h; series mostly up to 45 µM; viability, % of control: at the top concentration
How it was run: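 CellTiter-Glo luminescence, read 10 min after reagent addition, reports viability after a 72 hr compound exposure. Cells are an MV4-11 line made resistant to SYK inhibition, seeded at 500 per well onto compound-containing plates.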
Potency is read from the fitted curve at half-maximal effect.

| Structure (SMILES) | Potency | viability, % of control |
| --- | --- | --- |
| COc1ccc([C@H]2OC[C@H]3O[C@@H](O[C@H]4[C@@H]2NC[C@@H]4O)[C@H](O)[C@H]3O)cc1 | 0.404 µM (active) |  |
| CO[C@H]1O[C@@H]2O[C@]3(C)CC[C@H]4[C@H](C)CC[C@@H]([C@H]1C)[C@@]24OO3 | 2.91 µM (active) |  |
| COCC1OC(OC(C)(C)C2CCC3(C)C=C(C4CCC5C4(C)CC(O)C4OC(C(C)(C)OC6OC(CO)C(O)C(O)C6NC(C)=O)CCC45C)CCC3O2)C(NC(C)=O)C(O)C1O (stereo not given) |  | 108% [at 9.25 µM] (inactive) |
| O=C1NC(Cc2ccc(O)cc2)C(=O)N2CCCC12 (stereo not given) |  | 74.2% (inactive) |
| C/C=C/C=C/C=C/C(=O)O[C@@H]1C=C(CO)C(O)(C(=O)O)[C@@]2(C)CCCC(C)(C)[C@H]12 (stereo not given in full) |  | 56.1% [at 17.3 µM] (inactive) |
| COc1ccccc1-n1c(SCC(=O)Nc2nc3ccc(C)cc3s2)nc2c(c1=O)SCC2 |  | 83.7% [at 17.3 µM] (inactive) |
| CNc1nc(-c2ccc3c(N)n[nH]c3c2)cc(N2CC(C(=O)NC3CCCCC3)CCC2C)n1 (stereo not given) | 4.61 µM (active) |  |
| COC(=O)C1=COC(OC2OC(CO)C(O)C(O)C2O)C2C(C)C(OC(=O)/C=C/c3ccc(O)cc3)C(O)C12 (stereo not given) |  | 48.8% [at 17.3 µM] (inactive) |
| C=C(C)C1CCC2(C(=O)O[C@@H]3O[C@H](CO[C@@H]4O[C@H](CO)[C@@H](O)[C@H](O)[C@H]4O)[C@@H](O)[C@H](O[C@@H]4O[C@@H](C)[C@H](O)[C@@H](O)[C@H]4O)[C@H]3O)CCC3(C(=O)O)C(CCC4C5(C)CCC(O)C(C)(C)C5CCC43C)C12 (stereo not given in full) |  | 114% [at 9.25 µM] (inactive) |
| O=C1NC2CCc3nc4ccccc4c(=O)n3C2=Nc2ccccc21 (stereo not given) |  | 84% (inactive) |
| C=C1C(=O)OC2C1CCC(=C)C1CC(OC(C)=O)C(=C)C12 (stereo not given) | 2.31 µM (active) |  |
| COc1ccc(CCc2nc3cc(-c4c(C)noc4C)ccc3n2CC(C)N2CCOCC2)cc1Cl (stereo not given) | 5.17 µM (active) |  |
| C[C@@H]1O[C@@H](O[C@H]2[C@H](O[C@H]3CC[C@@]4(C)C(CC[C@]5(C)C4CC=C4C6CC(C)(C)CC[C@]6(C(=O)O[C@@H]6O[C@H](CO[C@@H]7O[C@H](CO)[C@@H](O[C@@H]8O[C@@H](C)[C@H](O)[C@@H](O)[C@H]8O)[C@H](O)[C@H]7O)[C@@H](O)[C@H](O)[C@H]6O)CC[C@]45C)[C@]3(C)CO)OC[C@H](O)[C@@H]2O)[C@H](O)[C@H](O)[C@H]1O (stereo not given in full) |  | 88.1% [at 9.25 µM] (inactive) |
| COc1ccc(CCC(=O)c2c(O)cc(O[C@@H]3O[C@H](CO)[C@@H](O)[C@H](O)[C@H]3O[C@@H]3O[C@@H](C)[C@H](O)[C@@H](O)[C@H]3O)cc2O)cc1O |  | 94.9% (inactive) |
| CC(=O)N[C@@H](CC(C)C)C(=O)N[C@@H](CCC(=O)O)C(=O)N[C@@H](CCC(=O)O)C(=O)N[C@@H](CC(=O)O)C(=O)Nc1ccc2c(C(F)(F)F)cc(=O)oc2c1 |  | 107% (inactive) |
| CC1(C)CCC2(C(=O)OC3OC(COC4OC(CO)C(O)C(O)C4O)C(O)C(O)C3O)CCC3(C)C(=CCC4C5(C)CCC(OC6OCC(O)C(O)C6O)C(C)(C)C5CCC43C)C2C1O (stereo not given) |  | 90.4% [at 9.25 µM] (inactive) |
| CC(C)=C1CC2[C@](C)(CC[C@@H](OC(=O)C3(C)OC3C)[C@@]2(C)O)CC1=O (stereo not given in full) |  | 94% (inactive) |
| CC(=O)OC/C(=C/C(=O)O)CC[C@@H]1C(C)=CC(=O)[C@@H]2C(C)(C)CCC[C@@]12C |  | 70.2% (inactive) |
| CC1(C)CC[C@@]2(C(=O)O[C@@H]3O[C@H](CO)[C@@H](O)[C@H](O)[C@H]3O)C(C1)C1=CCC3[C@@]4(C)CC[C@@H](O[C@@H]5O[C@H](C(=O)O)[C@@H](O[C@@H]6OC[C@@H](O)[C@H](O)[C@H]6O)[C@H](O[C@@H]6OC[C@](O)(CO)[C@H]6O)[C@H]5O)C(C)(C)C4CC[C@@]3(C)[C@]1(C)C[C@H]2O (stereo not given in full) |  | 12% [at 9.25 µM] (inactive) |
| C/C=C/c1ccc(O[C@@H]2O[C@H](CO)[C@@H](O)[C@H](O)[C@H]2O)c(OC)c1 |  | 80.8% (inactive) |

| Structure (SMILES) | Potency | viability, % of control |
| --- | --- | --- |
| COC1CC(O[C@H]2CC[C@]3(C)C4CC[C@@]5(C)C(=O)[C@]4(CC[C@@H]3C2)CC[C@@H]5C2=CC(=O)OC2)OC(C)C1OC1OC(COC2OC(CO)C(O)C(O)C2O)C(O)C(O)C1O (stereo not given in full) | 1.23 µM (active) |  |
| COc1cc(C(=O)OC[C@H]2O[C@H](O[C@@]3(CO)O[C@@H](CO)[C@H](O)[C@H]3O)[C@H](O)[C@@H](O)[C@@H]2O)ccc1O |  | 82.9% [at 17.3 µM] (inactive) |
| CC[C@@H]1C(=O)O[C@]23C=C[C@@H]4C(C(=O)OC)=CO[C@H](O[C@@H]12)[C@@H]43 | 5.17 µM (active) |  |
| N#C[C@@H]1C[C@H](F)CN1C(=O)CNC1[C@H]2CN(C(=O)c3ccc(F)cc3)C[C@@H]12 (stereo not given in full) |  | 99.4% (inactive) |
| COC(O)(CC(C)C)C1Oc2cc(C)[nH]c(=O)c2O1 (stereo not given) |  | 70% (inactive) |
| O=C(Nc1nc2ccc([N+](=O)[O-])cc2s1)C1CCCCC1 | 18.4 µM (active) |  |
| CC1=C2C=C(CO)C(CO)CCC2(C)CCC1=O (stereo not given) |  | 100% (inactive) |
| COc1cc(C(O)C(CO)Oc2ccc(CCCO[C@@H]3O[C@@H](C)[C@H](O)[C@@H](O)[C@H]3O)cc2OC)ccc1O (stereo not given in full) |  | 82.7% [at 17.3 µM] (inactive) |
| O=C(Nc1ccc2[nH]ncc2c1)C1CCC1 |  | 71.5% (inactive) |
| C[C@@H]1[C@H]2[C@H](O[C@@H]3O[C@H](CO)[C@@H](O)[C@H](O)[C@H]3O)OC=C(C(=O)O)[C@H]2C[C@@H]1OC(=O)/C=C/c1ccc(O)cc1 |  | 111% [at 17.3 µM] (inactive) |
| O=C1NCCSc2c1sc1ccc(O)cc21 | 2.91 µM (active) |  |
| Cc1ccccc1-c1cc(N2CCN(C)CC2)ncc1N(C)C(=O)C(C)(C)c1cc(C(F)(F)F)cc(C(F)(F)F)c1 |  | 69% (inactive) |
| C/C=C/C=C/C=C/C(=O)O[C@@H]1[C@@H](OC)C2=C(C(=O)N(C(CCC(=O)O)C(=O)O)C2)[C@@]2(C)CCCC(C)(C)[C@H]12 (stereo not given in full) |  | 95.9% [at 17.3 µM] (inactive) |
| C=C1CC[C@@H]2C(C)(C)CCC[C@@]2(C)[C@@H]1CC/C(=C/C(=O)OC)COC(C)=O |  | 71.8% (inactive) |
| COC(=O)C1=CO[C@@H](O[C@@H]2O[C@H](CO)[C@@H](O)[C@H](O)[C@H]2O)[C@H]2[C@@H]1[C@H](O)[C@H](O)[C@]2(C)O |  | 88.7% [at 17.3 µM] (inactive) |
| CC1CCC2(C)C(CC(O)C(O)C23CO3)C1(C)CCC1=CC(O)OC1=O (stereo not given) |  | 86.5% (inactive) |
| COc1cc(/C=C/C(=O)O[C@H]2C[C@@H]3C(C(=O)O)=CO[C@@H](O[C@@H]4O[C@H](CO)[C@@H](O)[C@H](O)[C@H]4O)[C@@H]3[C@H]2C)ccc1O |  | 106% [at 17.3 µM] (inactive) |
| CC1=C[C@H]2[C@@H](CC1=O)[C@H](C)C[C@H](O)[C@H]2C(C)C |  | 58.3% (inactive) |
| O=C1Nc2ccc(O)cc2O[C@H]1O[C@@H]1O[C@H](CO)[C@@H](O)[C@H](O)[C@H]1O |  | 91.2% (inactive) |
| CC1(C)CC[C@]2(C(=O)O[C@@H]3O[C@H](CO)[C@@H](O)[C@H](O)[C@H]3O)CC[C@]3(C)C(=CCC4[C@@]5(C)CC[C@H](O[C@@H]6O[C@H](C(=O)O)[C@@H](O)[C@H](O)[C@H]6O)[C@@](C)(CO)C5CC[C@]43C)C2C1 (stereo not given in full) |  | 100% [at 9.25 µM] (inactive) |
